The supplement of paper PMC12669032
“And” between values parts separate entries of the source, which are not always exact repeats. Identical values can stand only once. Unmarked numbers belong to inactive results.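 How the source made its calls: active = AUC reduced over 20% with Padj below 0.05 in at least 2 of 3 replicates; inactive = otherwise.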

What was measured:
Roseburia intestinalis = assay: growth AUC relative to DMSO control (median of replicates) (fraction); higher = more growth (less inhibition), active = hit call of the paper; settings: 20 µM; 24 h
In short: (§1)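 Area under the growth curve was normalised to the plate median of solvent-only wells, or to row and column medians on the industrial chemical plate. Growth curves came from anaerobic gut bacterial monocultures in mGAM at 37 °C, seeded at OD600 0.05 with 20 µM compound (1% DMSO), and read at OD600 hourly for 24 h with the minimum OD set to 0. The value is the median of three biological replicates grown on separate days.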

Streptococcus salivarius = assay: as above; settings: 20 µM; 24 h
In short: as §1

Row | SMILES | growth AUC (Roseburia intestinalis) | growth AUC (Streptococcus salivarius)
1 | CN(C)C(CSC(N)=O)CSC(N)=O.Cl | 1.07 | 1
2 | O=C(Nc1ccccc1)N(Cc1ccc(Cl)cc1)C1CCCC1 | 0.991 | 0.994
3 | C#CCN1CC(=O)N(COC(=O)C2C(C=C(C)C)C2(C)C)C1=O (mixture of isomers) | 1.04 | 0.943
4 | CC1=C(C(=O)Nc2ccccc2)S(=O)(=O)CCO1 | 0.989 | 0.979
5 | COC(=O)/C=C(/C)OP(=O)(OC)OC | 1.02 and 0.985 | 0.944 and 1
6 | COc1ccc(-c2ccccc2)cc1NNC(=O)OC(C)C | 1.03 | 1.02
7 | C=CC1(C)OC(=O)N(c2cc(Cl)cc(Cl)c2)C1=O (stereo not given) | 0.973 | 1.02
8 | CNC(=O)ON=C(CS(C)=O)C(C)(C)C (stereo not given) | 0.974 | 0.989
9 | CN1CSC(=S)N(C)C1 | 1.03 | 0.983
10 | CC(Cl)(Cl)C(=O)O | 1.01 | 1.01
11 | C=CCC1=C(C)C(OC(=O)[C@@H]2[C@@H](C=C(C)C)C2(C)C)CC1=O (stereo not given in full) | 1.05 | 1.01
12 | CC1CNC(=S)N1 (stereo not given) | 1.02 | 1
13 | CCCSP(=S)(OCC)Oc1ccc(Cl)cc1Cl (stereo not given) | 1.08 | 0.973
14 | COCCN(C(=O)CCl)c1c(C)cccc1C | 0.96 | 0.957
15 | c1ccc2c(c1)cc1ccc3cccc4ccc2c1c34 | 1.13 | 1.06
16 | ClC1=C(Cl)[C@]2(Cl)[C@@H]3[C@H]4C[C@H]([C@@H]5O[C@H]45)[C@@H]3[C@@]1(Cl)C2(Cl)Cl | 0.909 | 0.963
17 | Cc1cc(C)c(C2=C(OC(=O)CC(C)(C)C)C3(CCCC3)OC2=O)c(C)c1 | 0.989 | 0.991
18 | Clc1cc(Cl)c(Cl)c(Cl)c1 | 0.91 | 0.968
19 | ClC1C(Cl)C(Cl)C(Cl)C(Cl)C1Cl (mixture of isomers) | 1.02 | 0.974
20 | Oc1ccc(C(c2ccc(O)cc2)(C(F)(F)F)C(F)(F)F)cc1 | 0.661 (active) | 0.85

Row | SMILES | growth AUC (Roseburia intestinalis) | growth AUC (Streptococcus salivarius)
21 | CCCN(CCC)C(=O)SCc1ccccc1 | 0.984 | 1
22 | CC(C)=CC1C(C(=O)OC(C#N)c2cccc(Oc3ccccc3)c2)C1(C)C (mixture of isomers) | 0.893 | 0.988
23 | O=C(O)CNCP(=O)(O)O | 0.966 | 1.03
24 | CNC(=S)S | 1.1 | 0.997
25 | COP(=O)(OC)O/C(=C/Br)c1ccc(Cl)cc1Cl | 1.02 | 1
26 | CCC(CC)Nc1c([N+](=O)[O-])cc(C)c(C)c1[N+](=O)[O-] | 0.897 | 0.959
27 | Oc1ccccc1Cl | 0.965 | 1.01
28 | O=C(O)CCCOc1ccc(Cl)cc1Cl | 0.966 | 0.969
29 | O=[N+]([O-])NC1=NCOCN1Cc1cnc(Cl)s1 | 0.941 | 0.85
30 | COC(=O)c1ccccc1CS(=O)(=O)NC(=O)Nc1nc(OC)cc(OC)n1 | 0.964 | 1.01
31 | O=C1OCC2C1C1(Cl)C(Cl)=C(Cl)C2(Cl)C1(Cl)Cl (stereo not given) | 0.975 | 0.986
32 | O=C(Nc1ccccc1-c1ccc(Cl)cc1)c1cccnc1Cl | 1.01 | 1.01
33 | CC(COc1ccc(Oc2ccccc2)cc1)Oc1ccccn1 (stereo not given) | 0.94 | 1.01
34 | CCOP(=S)(OCC)Oc1ccc(S(C)=O)cc1 (stereo not given) | 1.02 | 1.03
35 | C#CCN1C(=O)COc2cc(F)c(N3C(=O)C4=C(CCCC4)C3=O)cc21 | 0.965 | 0.974
36 | CN(C)C(CSS(=O)(=O)[O-])CSS(=O)(=O)[O-].[Na+].[Na+] | 1.24 | 0.961
37 | COP(=S)(OC)SCn1nnc2ccccc2c1=O | 1.09 | 0.969
38 | CC(C)=CC1C(C(=O)OCN2C(=O)C3=C(CCCC3)C2=O)C1(C)C (stereo not given) | 0.988 | 1.01
39 | CON(C)C(=O)Nc1ccc(Br)cc1 | 1.06 | 0.999
40 | CC(C)(C)c1ccc(CCOc2ncnc3ccccc23)cc1 | 0.901 | 0.975

Row | SMILES | growth AUC (Roseburia intestinalis) | growth AUC (Streptococcus salivarius)
41 | CS(=O)(=O)NC(=O)c1cc(Oc2ccc(C(F)(F)F)cc2Cl)ccc1[N+](=O)[O-] | 0.966 | 0.917
42 | CCOP(=O)(SC(C)CC)SC(C)CC (stereo not given) | 1.01 | 1.01
43 | N#Cc1c(Cl)c(Cl)c(Cl)c(C#N)c1Cl | 0.939 | 0.88
44 | OC[C@@H](O)[C@H]1O[C@@H]2O[C@H](C(Cl)(Cl)Cl)O[C@@H]2[C@H]1O (mixture of isomers) | 0.967 | 1.01
45 | CCCSP(=O)(OCC)Oc1ccc(Br)cc1Cl (stereo not given) | 1.01 | 1.01
46 | CCOP(=O)(N=C1SCC(C)S1)OCC (stereo not given) | 0.969 | 0.987
47 | COP(=S)(NC(C)C)Oc1ccccc1C(=O)OC(C)C (stereo not given) | 0.938 | 0.977
48 | CC(C)N(C(=O)SCC(Cl)=C(Cl)Cl)C(C)C | 1.01 | 0.996
49 | CC#Cc1cc(C)nc(Nc2ccccc2)n1 | 1.01 | 1.01
50 | CCC(C)c1cc([N+](=O)[O-])cc([N+](=O)[O-])c1OC(=O)C=C(C)C (stereo not given) | 0.948 | 0.872
51 | CCOP(=O)(OCC)OP(=O)(OCC)OCC | 0.969 | 1.03
52 | Oc1c(Cl)ccc(Cl)c1Cl | 0.951 | 0.964
53 | CC(C)N(Cc1ccccc1)C(=O)C(C)(C)C | 0.898 | 0.961
54 | CCCCCCCCCCCCC1=C(OC(C)=O)C(=O)c2ccccc2C1=O | 0.772 | 0.957
55 | CN(C)C(=S)SSC(=S)N(C)C | 0.822 | 0.956
56 | C=CCC1=C(C)C(OC(=O)C2C(C=C(C)C)C2(C)C)CC1=O (stereo not given) | 0.968 | 0.986
57 | CCSC(=O)N(CC)C1CCCCC1 | 1.07 | 0.948
58 | N#Cc1c(Cl)cccc1Cl | 1.07 | 0.951
59 | O=c1[nH]c2c(c(=O)n1C1CCCCC1)CCC2 | 0.982 | 0.998
60 | CCOC(=O)CCN(SN(C)C(=O)Oc1cccc2c1OC(C)(C)C2)C(C)C | 1.02 | 0.998
